Laboratory results reported in PubChem BioAssay AID463173 (ICCB-Longwood Screening Facility, Harvard Medical School, 2010).
Out of some 52,000 compounds screened, about 4,300 (8.3%) were called active. This is one part of a sample in which actives are shown more often than they occur. Unmarked numbers belong to inactive results. No stated cut-off is given here; in the data, active means survival mostly below about 52% (no sharp cut-off); inactive means mostly above about 56%.

Test system: DeltatarO mutant
Assay: growth inhibition of S. aureus wild type versus tarO mutant, primary screen, teichoic acid synthesis inhibitors, RN4220, OD600 (AID 463173)
Settings: OD600, 18 h, active compounds read low, screened at 18.75 µg/mL (by protocol)

| SMILES | survival |
| --- | --- |
| Cc1oc2ccc(O)c(CN(C)Cc3ccccc3)c2c1C(=O)Nc1cccc(C(F)(F)F)c1 | 6% (active) |
| COc1cc(NC(=O)Cn2ccn(Cc3ccccc3OC)c(=O)c2=O)cc(OC)c1 | 52% |
| O=C(c1ccc2c(Cl)c3c(nc2c1)CCCC3)N1CCN(c2ccccc2)CC1 | 20% (active) |
| CCCCCn1c(NCc2ccc(OC)cc2)nc2ccccc21 | 33% (active) |
| Cc1c(Cl)cccc1NC(=O)c1ccc2c(c1)nnn2C1CCCC1 | 108% |
| N#C/C(=C\c1ccc(Cl)cc1)C(=O)NCC1CCCO1 (stereo unspecified) | 44% (active) |
| CCN1C(=O)C(Cc2nc3ccccc3c(=O)n2-c2cccc(C)c2)c2ccccc21 (stereo unspecified) | 50% |
| COc1ccc(NC(=O)CSc2nc3c(oc4ccccc43)c(=O)n2-c2ccc(C)c(C)c2)cc1 | 82% |
| O=C(NC1CCCC1)c1ccc2c(c1)N(Cc1ccccc1)C(=O)c1ccccc1S2 | 105% |
| Cc1cccc2nc(-c3cccnc3)c(Nc3ccc(C(C)C)cc3)n12 | 70% |
| Cc1ccc(NC(=O)C2CCN(c3nnc(C)c4c(C)n(-c5ccccc5)nc34)CC2)cc1Cl | 71% |
| CCN(CC)C(C)C#Cc1ccccc1 (stereo unspecified) | 95% |
| CCOc1cc(OCC)cc(C(=O)Nc2cccc(-c3nc4ccccc4[nH]3)c2)c1 | 36% (active) |
| Cc1c(C(=O)NCc2ccc(Cl)cc2)sc2nc3n(c(=O)c12)CCCC3 | 95% |
| CCOC(=O)c1ccc(NC(=O)CC2Sc3ccc(C(F)(F)F)cc3NC2=O)cc1 (stereo unspecified) | 78% |
| COC(=O)c1c(SC)nc2ccccc2c1OCc1ccc(Cl)cc1 | 92% |
| CCOc1cc2sc(N3CCC(C(=O)Nc4ccccc4Cl)CC3)nc2cc1Br | 77% |
| COc1ccc(CCn2cc3c(c2-c2ccccc2Br)c(=O)n(C)c(=O)n3C)cc1OC | 67% |
| Cc1cc(C)c2oc(-c3cccc(NC(=O)COc4ccccc4Cl)c3C)nc2c1 | 42% (active) |

| SMILES | survival |
| --- | --- |
| COc1cc(C2c3c(oc4ccc(F)cc4c3=O)C(=O)N2c2nc(C)c(C)s2)cc(OC)c1OC (stereo unspecified) | 157% |
| CCOC(=O)c1cnc(NCc2ccccc2OC)c2ccccc12 | 89% |
| Cc1ccc(CNC(=O)CSc2c3c(nc4cc(Cl)ccc24)CCCC3)cc1 | 80% |
| COc1ccc(C)cc1NC(=O)c1cc2c(=O)n3cccc(C)c3nc2s1 | 86% |
| COc1ccc(OCC(=O)N(Cc2cccs2)c2ccc(OC)cc2)cc1 | 66% |
| Cc1cc(C)c(NC(=O)c2oc3c(c2C)-c2[nH]ncc2CC3)c(C)c1 | 67% |
| Cc1cc(Cl)ccc1NC(=O)C1CCN(c2nnc(-n3c(C)ccc3C)s2)CC1 | 88% |
| O=C(Nc1cccc(F)c1)C1CCN(c2nc3ccccc3nc2C(F)(F)F)CC1 | 83% |
| CCc1ccc(NC(=O)c2cc(S(=O)(=O)N3CCCCC3)c[nH]2)cc1 | 105% |
| COc1ccccc1OCCCCn1c(C2CC(=O)N(c3ccccc3Cl)C2)nc2ccccc21 (stereo unspecified) | 61% |
| Cc1nc2c3ccccc3nc(NNC(=O)CCC(=O)N3CCN(c4cccc(Cl)c4)CC3)n2n1 | 107% |
| CCOC(=O)c1cc(-c2ccccc2)n(CCC(=O)NCCc2ccc(C)cc2)c1C | 71% |
| COc1ccc(CCNC(=O)c2ccc(Cn3c(=O)c4ccccc4n(Cc4ccccc4Cl)c3=O)cc2)cc1OC | 80% |
| O=S(=O)(c1cc(Br)c(Br)s1)N1CCN(c2ccccc2)CC1 | 72% |
| COC(=O)c1ccc(NC(=O)CN(C)S(=O)(=O)c2ccc(Br)s2)cc1 | 73% |
| CCCCOC(=O)c1ccc(NS(=O)(=O)c2c(C)nc3scc(C)n3c2=O)cc1 | 43% (active) |
| Cc1c(C(=O)N2CCCCC2)c(S(=O)(=O)NCc2ccc(N(C)C)cc2)c(C)n1C | 120% |
| CCOc1cccc(C2c3[nH]c4ccccc4c3CCN2C(=O)CSc2ccccc2)c1 (stereo unspecified) | 71% |
| Cc1cc(O)c2c(C)c(CC(=O)NCc3ccccc3Cl)c(=O)oc2c1 | 62% |

| SMILES | survival |
| --- | --- |
| c1ccc(-c2nc3ccccn3c2NC2CCCC2)nc1 | 1% (active) |
| Cc1ccc2nc(-c3ccncc3)c(Nc3ccccc3C)n2c1 | 103% |
| CC(C)NC(=O)c1ccc(Cn2c(SCc3ccc(F)cc3)nc3cccnc32)cc1 | 55% |
| CCC1Oc2ccc(C)cc2N(CC(=O)NCc2ccc(OC)cc2)C1=O (stereo unspecified) | 39% (active) |
| CCc1ccc2oc(C(=O)NCC(c3ccc(OC)cc3)N3CCCCC3)c(C)c2c1 (stereo unspecified) | 81% |
| CN(c1ccc(Cl)cc1)S(=O)(=O)c1nnc(NC(=O)C2CCCCC2)s1 | 106% |
| O=C(Nc1nc2ccc(F)cc2s1)c1nc(S(=O)(=O)Cc2ccccc2)ncc1Cl | 17% (active) |
| CCc1ccc(CNC(=O)c2cnc(N3CCCCC3)c3ccccc23)cc1 | 94% |
| CCc1nnc2c(Nc3cccc(C(C)=O)c3)nc3ccccc3n12 | 92% |
| CCc1cc2c(cc3c(=O)n(CC(=O)N4CCC(C)CC4)nc(CC)n32)s1 | 41% (active) |
| Cc1ccc(C2Nc3cc(C)c(C)cc3-n3c(-c4ccccc4)c4c(=O)n(C)c(=O)n(C)c4c32)o1 (stereo unspecified) | 68% |
| COc1ccc(C2C=C(c3cccc(OC)c3)Nc3c(C(=O)Nc4ccccc4)cnn32)cc1 (stereo unspecified) | 52% |
| Cc1ccc(-n2ncc(C(=O)NCCN3CCc4ccccc4C3)c2C2CCN(C(=O)OC(C)(C)C)CC2)cc1C | 99% |
| CCOC(=O)c1c(-c2ccccc2)csc1NC(=O)c1cc(-c2ccc(F)cc2)on1 | 66% |
| COc1ccc(Br)cc1CNC(=O)CCCn1c(=O)c2cccn2c2ccccc21 | 39% (active) |
| COc1ccc(NC(=O)c2c(C)oc3ccc(O)c(CN4CCCCCC4)c23)cc1Cl | 94% |
| COc1ccc(NC(=O)c2c(C)oc3ccc(O)c(CN4CCC(C)CC4)c23)cc1Cl | 55% (active) |
| N#CC1=C(N)SC(N)=C(C#N)C1CCC1CCCCC1 | 2% (active) |
